Calls of active or inactive are those of the source.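 The calls were made as follows: active = viability loss from added drug above about 55%, and viability with drug at most 40%, in both replicates (limit read from the data, passing the limit was not always enough); inconclusive = both conditions met in only one replicate; inactive = neither replicate meets both conditions.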

One experiment is described as follows: reversal of MRP1-mediated doxorubicin resistance, pilot screen, H69AR cells, doxorubicin co-treatment (AID 601). Particulars: H69AR cells + 2 uM doxorubicin, CellTiter-Glo, 72 h; at 10 µM; stronger effect = higher value. In general terms: ATP-based viability assays read luminescence as a measure of living cells.
Regarding `O=C(Cn1cc2c(n1)CCCCC2)N1CCc2ccccc21`, the differential viability (reversal) is -3.99% (inactive).

For the compound `CC(C)c1nccn1S(=O)(=O)c1cc(Cl)ccc1Cl`, the differential viability (reversal) was 3.94% (inactive).

Consider `CC(=O)Nc1cccc(NC(=O)CSc2nn3c(=O)c(C)nnc3s2)c1`, for which the differential viability (reversal) is 15.5% (inactive).

As to `CCOc1ccc2nc(Nc3nc4c(c(=O)[nH]3)CCC4)nc(C)c2c1`, the differential viability (reversal) is 5.67% (inactive).

With `C(=N\c1c(-c2ccccc2)nc2n1CCS2)/c1ccccc1`, the differential viability (reversal) is 10.5% (inactive).

As for `CCN(CC)S(=O)(=O)c1ccc2oc(C(=O)N3CCOCC3)c(C)c2c1`, the differential viability (reversal) is -0.525% (inactive).

Consider `CCOC(=O)C1CCN(Cc2ccc(OC)c(C)c2OC)CC1`, for which the differential viability (reversal) is 3.22% (inactive).

Take `Cc1cc(N)n2nc(-c3ccccc3)cc2n1`: the differential viability (reversal) is 11.5% (inactive).

As for `Cc1nnc(SCC(=O)Nc2sc3c(c2C#N)CCCC3)[nH]c1=O`, the differential viability (reversal) is 4.41% (inactive).

As for `Cc1cc(NC(=O)COc2cccc(C)c2C)no1`, the differential viability (reversal) was 15.6% (inactive).

For the compound `Cc1cc(C)c(NC(=O)CSc2nc3c(c(=O)n2C)SC(C)C3)c(C)c1` (stereo not given), the differential viability (reversal) was -6.17% (inactive).

Turning to `CC(=O)c1ccc(OCC(O)CN2CCN(CCO)CC2)cc1` (stereo not given), the differential viability (reversal) is -3.92% (inactive).

Turning to `CCn1cc(C(=O)NCC2CCCO2)c(=O)c2cc(S(=O)(=O)N(C)C)ccc21` (stereo not given), the differential viability (reversal) was 5.47% (inactive).

`C=CCSc1nc(N)c2c(C)c(C)sc2n1`: the differential viability (reversal) is 4.54% (inactive).

As for `CC1CCCN(C(=O)c2cc3c(-c4ccc(Cl)cc4)nn(C)c3s2)C1` (stereo not given), the differential viability (reversal) is 0.84% (inactive).

Consider `COc1cccc2cc(C(=O)OC3CCN(C)CC3)c(=O)oc12`, for which the differential viability (reversal) was 18.2% (inactive).

`COC(=O)c1cn(C(=O)c2ccc(Br)o2)c2ccccc12`: the differential viability (reversal) is -1.34% (inactive).

As to `COc1cc(NC(=O)C2C3C=CC(C3)C2C(=O)O)c(OC)cc1Cl` (stereo not given), the differential viability (reversal) is 4.4% (inactive).

In the case of `COc1ccc(C2CC(c3ccc(C)cc3)Nc3ncnn32)cc1` (stereo not given), the differential viability (reversal) is 14.9% (inactive).

With `CCc1ccc(C2CC(c3cccc(OC)c3)n3nc(N)nc3N2)cc1` (stereo not given), the differential viability (reversal) was 7.42% (inactive).

As to `COc1ccc(NS(=O)(=O)c2coc(C(N)=O)c2)cc1Cl`, the differential viability (reversal) was -8.07% (inactive).

For `O=C1c2ccccc2S(=O)(=O)N1CC(O)Cn1c2ccccc2c2ccccc21` (stereo not given), the differential viability (reversal) is -2.51% (inactive).

As to `O=C(Nc1nnc(-c2ccc(Cl)cc2)o1)C1CCCCC1`, the differential viability (reversal) is -17.3% (inactive).

On to `O=C1c2ccccc2C(Nc2ccc(F)cc2F)N1CCN1CCOCC1` (stereo not given), for which the differential viability (reversal) was -3.69% (inactive).

In the case of `CCOc1ccc(N(CC(=O)NC2CCCCC2)S(=O)(=O)c2c(C)noc2C)cc1`, the differential viability (reversal) was -11.3% (inactive).

Consider `Cc1ccc2oc(=O)c3cnn(CC(=O)N4CCCc5ccccc54)c3c2c1`, for which the differential viability (reversal) was 13.9% (inactive).

Regarding `O=C(Nn1cnnc1)C1Cc2ccccc2CN1S(=O)(=O)c1ccc(F)cc1` (stereo not given), the differential viability (reversal) is -1.64% (inactive).

Regarding `Cc1cc(C)cc(N(CC(=O)NC2CCC(C)CC2)S(=O)(=O)c2c(C)noc2C)c1` (stereo not given), the differential viability (reversal) is 4.2% (inactive).

Take `Cc1nc2ccccn2c1/C(O)=C1\C(=O)C(=O)N(CCCN(C)C)C1c1ccc(F)cc1` (stereo not given): the differential viability (reversal) was -13.7% (inactive).

On to `CC(=O)N(C(C)=O)c1ncc2c([nH]c3ccccc32)c1C#N`, for which the differential viability (reversal) is -20.5% (inactive).

Turning to `CC(C)c1ccc(C(O)c2cnc(C(C)C)n2C)cc1` (stereo not given), the differential viability (reversal) was 6.51% (inactive).

On to `COCCn1cc(C(=O)c2ccccc2OCC(=O)Nc2cc(C)on2)cc(C#N)c1=O`, for which the differential viability (reversal) was 6.63% (inactive).

With `O=C(NC(=O)c1cccc(F)c1)OC[C@@H]1CCCN2CCCC[C@H]12`, the differential viability (reversal) is 0.59% (inactive).

On to `CCN1CCN(C(=O)Cn2ncc3ccsc3c2=O)CC1`, for which the differential viability (reversal) is 4.04% (inactive).

For `CCCC(=O)Nc1cc(C)c2c(=O)oc3ccccc3c2n1`, the differential viability (reversal) is -20.4% (inactive).

As to `Cc1cc(C)c(C#N)c(SCC(=O)Nc2ccc(S(=O)(=O)Nc3onc(C)c3C)cc2)n1`, the differential viability (reversal) is -9.41% (inactive).

Take `CC1=C(C(N)=O)C(c2ccncc2)n2nc(-c3ccccc3Cl)nc2N1` (stereo not given): the differential viability (reversal) is 13.3% (inactive).

In the case of `O=C(C1CCCN1S(=O)(=O)c1cccc2cccnc12)N1CCn2c1nc1ccccc12` (stereo not given), the differential viability (reversal) was 1.47% (inactive).

For the compound `Cc1ccc(C(=O)CC2(O)C(=O)N(C)c3ccc(Br)cc32)c(C)c1` (stereo not given), the differential viability (reversal) is -16.9% (inactive).

In the case of `COc1ccc(OCCSc2nc3ccccc3n2CC(=O)O)cc1`, the differential viability (reversal) was 2.5% (inactive).

Staying with this experiment, now noted: H69AR cells + 2 uM doxorubicin, CellTiter-Glo, 72 h; measured here: viability with 2 uM doxorubicin; at 10 µM; stronger effect = lower value.
The term viability denotes a read-out of living cells in per cent, often relative to untreated cells. `O=C(Cn1cc2c(n1)CCCCC2)N1CCc2ccccc21`: the viability amounted to 91.8%.

As to `CC(C)c1nccn1S(=O)(=O)c1cc(Cl)ccc1Cl`, the viability was found to be 86.3%.

Turning to `CC(=O)Nc1cccc(NC(=O)CSc2nn3c(=O)c(C)nnc3s2)c1`, the viability was found to be 75.3%.

Turning to `CCOc1ccc2nc(Nc3nc4c(c(=O)[nH]3)CCC4)nc(C)c2c1`, the viability turned out to be 97.7%.

For the compound `C(=N\c1c(-c2ccccc2)nc2n1CCS2)/c1ccccc1`, the viability was 89.5%.

As to `CCN(CC)S(=O)(=O)c1ccc2oc(C(=O)N3CCOCC3)c(C)c2c1`, the viability was found to be 97%.

Consider `CCOC(=O)C1CCN(Cc2ccc(OC)c(C)c2OC)CC1`, for which the viability came out at 83.7%.

Regarding `Cc1cc(N)n2nc(-c3ccccc3)cc2n1`, the viability turned out to be 68.5%.

Turning to `Cc1nnc(SCC(=O)Nc2sc3c(c2C#N)CCCC3)[nH]c1=O`, the viability is 97.4%.

In the case of `Cc1cc(NC(=O)COc2cccc(C)c2C)no1`, the viability came out at 92.5%.

Turning to `Cc1cc(C)c(NC(=O)CSc2nc3c(c(=O)n2C)SC(C)C3)c(C)c1` (stereo not given), the viability amounted to 96.2%.

Consider `CC(=O)c1ccc(OCC(O)CN2CCN(CCO)CC2)cc1` (stereo not given), for which the viability turned out to be 100%.

For the compound `CCn1cc(C(=O)NCC2CCCO2)c(=O)c2cc(S(=O)(=O)N(C)C)ccc21` (stereo not given), the viability turned out to be 83.1%.

Turning to `C=CCSc1nc(N)c2c(C)c(C)sc2n1`, the viability was found to be 83.5%.

`CC1CCCN(C(=O)c2cc3c(-c4ccc(Cl)cc4)nn(C)c3s2)C1` (stereo not given): the viability came out at 91.7%.

For the compound `COc1cccc2cc(C(=O)OC3CCN(C)CC3)c(=O)oc12`, the viability amounted to 86.5%.

Take `COC(=O)c1cn(C(=O)c2ccc(Br)o2)c2ccccc12`: the viability is 89.6%.

`COc1cc(NC(=O)C2C3C=CC(C3)C2C(=O)O)c(OC)cc1Cl` (stereo not given): the viability is 93.9%.

With `COc1ccc(C2CC(c3ccc(C)cc3)Nc3ncnn32)cc1` (stereo not given), the viability is 86.1%.

On to `CCc1ccc(C2CC(c3cccc(OC)c3)n3nc(N)nc3N2)cc1` (stereo not given), for which the viability came to 97.5%.

Take `COc1ccc(NS(=O)(=O)c2coc(C(N)=O)c2)cc1Cl`: the viability worked out at 107%.

Consider `O=C1c2ccccc2S(=O)(=O)N1CC(O)Cn1c2ccccc2c2ccccc21` (stereo not given), for which the viability worked out at 87.6%.

As to `O=C(Nc1nnc(-c2ccc(Cl)cc2)o1)C1CCCCC1`, the viability is 86.5%.

In the case of `O=C1c2ccccc2C(Nc2ccc(F)cc2F)N1CCN1CCOCC1` (stereo not given), the viability is 81.9%.

Turning to `CCOc1ccc(N(CC(=O)NC2CCCCC2)S(=O)(=O)c2c(C)noc2C)cc1`, the viability came out at 85.6%.

With `Cc1ccc2oc(=O)c3cnn(CC(=O)N4CCCc5ccccc54)c3c2c1`, the viability is 60.9%.

`O=C(Nn1cnnc1)C1Cc2ccccc2CN1S(=O)(=O)c1ccc(F)cc1` (stereo not given): the viability stood at 98.8%.

Regarding `Cc1cc(C)cc(N(CC(=O)NC2CCC(C)CC2)S(=O)(=O)c2c(C)noc2C)c1` (stereo not given), the viability is 83.8%.

`Cc1nc2ccccn2c1/C(O)=C1\C(=O)C(=O)N(CCCN(C)C)C1c1ccc(F)cc1` (stereo not given): the viability came to 105%.

Consider `CC(=O)N(C(C)=O)c1ncc2c([nH]c3ccccc32)c1C#N`, for which the viability turned out to be 81.9%.

For the compound `CC(C)c1ccc(C(O)c2cnc(C(C)C)n2C)cc1` (stereo not given), the viability worked out at 81.6%.

On to `COCCn1cc(C(=O)c2ccccc2OCC(=O)Nc2cc(C)on2)cc(C#N)c1=O`, for which the viability stood at 102%.

Take `O=C(NC(=O)c1cccc(F)c1)OC[C@@H]1CCCN2CCCC[C@H]12`: the viability worked out at 95.9%.

`CCN1CCN(C(=O)Cn2ncc3ccsc3c2=O)CC1`: the viability worked out at 93%.

For the compound `CCCC(=O)Nc1cc(C)c2c(=O)oc3ccccc3c2n1`, the viability was found to be 98%.

In the case of `Cc1cc(C)c(C#N)c(SCC(=O)Nc2ccc(S(=O)(=O)Nc3onc(C)c3C)cc2)n1`, the viability turned out to be 96.8%.

For the compound `CC1=C(C(N)=O)C(c2ccncc2)n2nc(-c3ccccc3Cl)nc2N1` (stereo not given), the viability is 86.9%.

In the case of `O=C(C1CCCN1S(=O)(=O)c1cccc2cccnc12)N1CCn2c1nc1ccccc12` (stereo not given), the viability stood at 92.6%.

Consider `Cc1ccc(C(=O)CC2(O)C(=O)N(C)c3ccc(Br)cc32)c(C)c1` (stereo not given), for which the viability was found to be 91.9%.

With `COc1ccc(OCCSc2nc3ccccc3n2CC(=O)O)cc1`, the viability was determined as 95.3%.
